Bioassay records deposited in PubChem BioAssay by Sanford-Burnham Center for Chemical Genomics.
Sampled rows, rich in hits. Any-hit rate of the full collection: about 6.3%.
tim10-1 inh: growth inhibitors of tim10-1 mutant yeast; S. cerevisiae tim10-1 ts strain growth, BacTiter-Glo, 24 h; inhibition, % at 20 µM; 330,000 tested, 2.2% active;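 active = inhibition of at least 40%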;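 also: mutant grown at 25 °C; 0% = DMSO wells with yeast and 100% = wells holding no yeast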
Mdm2 MdmX PPI: disrupts the human Mdm2-MdmX interaction; SaOS-2 split-luciferase Mdm2/MdmX complementation, luminescence; inhibition, % at 8 µM; 330,000 tested, 3% active;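 active = inhibition of at least 50% at 8 µM in the primary screen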
Target sequence (O15151 whole entry, looked up): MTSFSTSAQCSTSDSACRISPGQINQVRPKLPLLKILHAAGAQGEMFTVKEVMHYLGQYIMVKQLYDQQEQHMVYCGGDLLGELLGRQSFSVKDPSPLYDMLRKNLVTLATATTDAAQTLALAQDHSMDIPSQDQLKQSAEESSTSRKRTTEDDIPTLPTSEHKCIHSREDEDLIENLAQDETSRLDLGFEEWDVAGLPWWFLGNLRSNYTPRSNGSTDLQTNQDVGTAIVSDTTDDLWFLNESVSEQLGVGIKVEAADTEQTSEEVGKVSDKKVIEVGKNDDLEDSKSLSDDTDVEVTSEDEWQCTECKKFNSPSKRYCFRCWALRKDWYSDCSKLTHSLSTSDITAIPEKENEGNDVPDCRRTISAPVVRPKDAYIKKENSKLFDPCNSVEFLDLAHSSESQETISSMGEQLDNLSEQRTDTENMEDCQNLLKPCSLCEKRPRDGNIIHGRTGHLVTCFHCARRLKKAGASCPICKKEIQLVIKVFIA
Target sequence (Q00987 whole entry, looked up): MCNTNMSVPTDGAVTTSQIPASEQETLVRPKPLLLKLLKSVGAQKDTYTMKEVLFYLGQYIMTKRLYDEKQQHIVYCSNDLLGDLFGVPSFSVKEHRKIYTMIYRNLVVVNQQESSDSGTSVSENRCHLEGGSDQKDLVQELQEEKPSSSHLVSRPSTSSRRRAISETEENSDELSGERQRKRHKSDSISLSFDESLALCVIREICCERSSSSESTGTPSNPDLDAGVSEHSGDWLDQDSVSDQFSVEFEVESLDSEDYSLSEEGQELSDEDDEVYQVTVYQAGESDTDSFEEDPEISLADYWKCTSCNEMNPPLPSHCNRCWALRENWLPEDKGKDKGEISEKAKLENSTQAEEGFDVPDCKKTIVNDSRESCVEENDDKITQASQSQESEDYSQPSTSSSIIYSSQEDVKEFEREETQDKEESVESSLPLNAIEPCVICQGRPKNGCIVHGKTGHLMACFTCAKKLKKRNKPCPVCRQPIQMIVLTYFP
MPTP inh: blocks calcium-induced mitochondrial swelling; isolated mouse mitochondria, Ca2+ swelling absorbance, 30 min; inhibition, % at 10 µM; 360,000 tested, 1.4% active; AID 602449;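 active = inhibition of 50% or more, scaled per plate between neutral and stimulator controls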;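 also: 0% = DMSO wells given calcium and 100% = 1 mM EGTA wells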
tim23-1 inh: tim23-1 yeast growth inhibition. S. cerevisiae tim23-1 growth, BacTiter-Glo luminescence, 24 h. inhibition, % at 20 µM. 330,000 tested, 1.3% active. AID 463212;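 active = growth inhibition of the mutant yeast at or above 50%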;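 also: temperature-sensitive mutant grown at 25 °C; plate controls were DMSO-treated mutant yeast for no effect and medium wells lacking yeast for full effect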
TIM10 inh: growth inhibitors of TIM10 yeast strain. AID 463195. inhibition, % at 10 µM. 330,000 tested, 1.4% active. S. cerevisiae TIM10 strain growth, BacTiter-Glo luminescence, 24 h;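 active = inhibition of 40% or more at the single tested concentration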;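 also: wild-type TIM10 isogenic control strain grown at permissive 25 °C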
Mdm2-MdmX conf: confirmation of human Mdm2/MdmX interaction inhibitors; shares compounds with Mdm2 MdmX PPI; Mdm2-MdmX binding, luminescent assay; inhibition, % at 8 µM; 10,000 tested, 55% active; AID 489028; in the data active = inhibition above about 40%
Full FLuc ctr: inhibits full-length luciferase, flagging false Mdm2/MdmX hits; shares compounds with Mdm2 MdmX PPI; SaOS-2 full-length luciferase counterscreen, luminescence; inhibition, % at 8 µM; 6,200 tested, 77% active; AID 504607;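 active = mean inhibition at 8 µM reaching about 37%, which flags the compound as non-specific, limit read from the data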;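 also: p53-null SaOS-2 cells with luciferase driven by a doxycycline-inducible promoter; compound on cells about two nights before reading with doxycycline added after day one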
* = called active by the depositor.

For Cc1cc(C)cc(-c2nnc(SCC(=O)c3c(N)n(C4CC4)c(=O)[nH]c3=O)o2)c1 the results were tim10-1 inh -12.0, Mdm2 MdmX PPI 54.4*, MPTP inh -1.2, tim23-1 inh -7.5, TIM10 inh -9.4 and Mdm2-MdmX conf 14.2.
NC(=O)C1CCN(C(=O)c2ccc(OCC(=O)Nc3cccc(C(F)(F)F)c3)cc2)CC1 was read as tim10-1 inh 11.6, Mdm2 MdmX PPI 4.8, MPTP inh -0.1, tim23-1 inh 7.4 and TIM10 inh 15.2.
Screening CCOC(=O)c1[nH]c2ccc(OC)cc2c1NC(=S)N1CCN(c2ccccc2)CC1 returned tim10-1 inh 15.8, Mdm2 MdmX PPI 8.2, MPTP inh 0.3, tim23-1 inh 17.0 and TIM10 inh 12.6.
For O=C(Nc1nc(NC(=O)c2ccco2)n(-c2ccccc2)n1)c1ccccc1 the results were tim10-1 inh -9.6, Mdm2 MdmX PPI 74.4*, MPTP inh 31.6, tim23-1 inh -23.8, TIM10 inh -14.0, Mdm2-MdmX conf 63.6* and Full FLuc ctr 45.8*.
COc1cc(OC)cc(C(=O)N2CCN(S(=O)(=O)c3ccc4c(c3)OCCO4)CC2)c1 was read as MPTP inh 0.2.
Screening CSCCC(c1nc2ccccc2[nH]1)n1c(-c2cc(C(F)(F)F)cc(C(F)(F)F)c2)nc2ccccc21 (centres undefined) returned MPTP inh 30.2.
`CCN(CC)CCNC(=O)CCc1c(C)nc2c(c(C)nn2-c2ccc(C)cc2)c1C` gave tim10-1 inh 27.1, Mdm2 MdmX PPI 61.3*, MPTP inh 2.1, tim23-1 inh 22.3, TIM10 inh 4.0 and Mdm2-MdmX conf 32.1.
`COc1ccc2c(Cl)cc(NC(=O)Nc3c(C)cccc3C)nc2c1` gave MPTP inh 0.4.
Cn1c(=O)c(C(=O)NNC(=O)c2cccc(Cl)c2)c(O)c2ccccc21 was read as tim10-1 inh -37.1, Mdm2 MdmX PPI 49.8, MPTP inh 1.8, tim23-1 inh 40.9 and TIM10 inh 24.8.
For CNc1nc(NCc2ccccc2)c2ccccc2n1 the results were tim10-1 inh -0.7, Mdm2 MdmX PPI 65.6*, MPTP inh 4.6, tim23-1 inh 8.8, TIM10 inh -8.2 and Mdm2-MdmX conf 24.1.
For Cn1c(=O)c2c(nc(Oc3ccc4ccccc4c3)n2C)n(C)c1=O the results were tim10-1 inh 29.5, Mdm2 MdmX PPI 51.9*, MPTP inh -2.6, tim23-1 inh 20.1, TIM10 inh 15.1, Mdm2-MdmX conf 61.6* and Full FLuc ctr 33.6.
Cc1ccc(S(=O)(=O)Nc2cccc3ncccc23)s1 was read as tim10-1 inh 35.5, Mdm2 MdmX PPI 100.6*, MPTP inh -0.4, tim23-1 inh 15.2, TIM10 inh 15.6 and Mdm2-MdmX conf 4.5.
Screening Cc1c(C(=O)Nc2ccc(S(=O)(=O)N(C)C3CCN(C)CC3)cc2)oc2c(Cl)cccc12 returned tim10-1 inh 28.2, Mdm2 MdmX PPI 87.6*, MPTP inh 45.0, tim23-1 inh 11.2, TIM10 inh 11.8, Mdm2-MdmX conf 74.6* and Full FLuc ctr 63.9*.
For CN(CC1CCCN(CCc2ccccc2F)C1)C(=O)c1cc2ccccc2o1 (centres undefined) the results were MPTP inh 1.4.
For CS(=O)(=O)c1ccc(-c2sc3ccccc3c2C#CCCO)cc1 the results were tim10-1 inh 14.3, Mdm2 MdmX PPI 17.3, MPTP inh 0.2, tim23-1 inh 29.6 and TIM10 inh 24.4.
Screening CCN(CC)c1ccc(S(=O)(=O)Nc2cc(Cl)ccc2Cl)cc1NC(=S)NC(=O)C1CCCC1 returned tim10-1 inh 22.3, Mdm2 MdmX PPI 17.4, MPTP inh 21.1, tim23-1 inh 30.3 and TIM10 inh 22.0.
`CCOc1ccccc1OCCC(=O)Nc1ccc(F)c(Cl)c1` gave tim10-1 inh 21.9, Mdm2 MdmX PPI -5.2, MPTP inh 1.6, tim23-1 inh 15.3 and TIM10 inh 11.7.
`COC(=O)c1cn(C(=O)c2ccccc2Cl)c2ccccc12` gave tim10-1 inh 32.3, Mdm2 MdmX PPI 19.1, MPTP inh 0.2, tim23-1 inh 37.6 and TIM10 inh 26.3.
Screening CN(C)C(=O)C(=O)c1c(-c2ccccc2)cc2ccccn12 returned tim10-1 inh 22.0, Mdm2 MdmX PPI 4.6, MPTP inh -0.8, tim23-1 inh 19.4 and TIM10 inh 16.7.
Screening CCc1ccc(/C=C\C(=O)N2CCCC2)cc1 returned tim10-1 inh 13.1, Mdm2 MdmX PPI -79.1, MPTP inh 1.5, tim23-1 inh 12.5 and TIM10 inh 14.7.
`Cn1nnnc1SCCNCc1ccccc1OCc1ccc(Cl)cc1` gave tim10-1 inh -9.1, Mdm2 MdmX PPI -1.5, MPTP inh 1.5, tim23-1 inh -28.7 and TIM10 inh -24.9.
`O=C(CCN1CCOCC1)c1ccc2c(c1)OCCO2` gave tim10-1 inh 8.3, Mdm2 MdmX PPI 13.5, MPTP inh 10.0, tim23-1 inh 12.0 and TIM10 inh 12.9.
For CC(=O)Nc1ccccc1-c1cccc2nccn12 the results were MPTP inh 0.2.
CN(C(=O)c1cccc(NC(=O)Cc2ccc(NC(=O)C3CCCN(C(=O)C4CCC4)C3)cc2)c1)C1CCCC1 (centres undefined) was read as MPTP inh -1.0.
For COc1ccc(C(CCNCc2ccc(F)cc2)c2ccc(F)cc2)cc1 (centres undefined) the results were tim10-1 inh -0.3, Mdm2 MdmX PPI 76.3*, MPTP inh 4.0, tim23-1 inh 32.0, TIM10 inh 19.7, Mdm2-MdmX conf 33.9 and Full FLuc ctr 90.0*.
Screening N=c1c(C(=O)NCc2ccc(F)cc2)cc2c(=O)n3ccccc3nc2n1Cc1ccco1 returned tim10-1 inh -14.7, Mdm2 MdmX PPI 100.1*, MPTP inh 0.3, tim23-1 inh 0.2, TIM10 inh 9.7, Mdm2-MdmX conf 61.0* and Full FLuc ctr 15.9.
CCn1c(=O)cc(SCC(=O)N2CCN(C(=O)c3ccco3)CC2)c2ccccc21 was read as tim10-1 inh 5.1, Mdm2 MdmX PPI 53.2*, MPTP inh -1.3, tim23-1 inh 2.9, TIM10 inh 7.2 and Mdm2-MdmX conf 32.1.
For COc1cccc(/C=N/Nc2ncnc3c2ncn3Cc2ccccc2)c1O the results were tim10-1 inh 25.7, Mdm2 MdmX PPI 81.8*, MPTP inh -0.4, tim23-1 inh 7.9, TIM10 inh -16.7, Mdm2-MdmX conf 82.0* and Full FLuc ctr 62.6*.
Screening CCN1C(=O)[C@@H]2[C@@H](c3ccc(-c4ccc(Cl)c(Cl)c4)c(OC)c3)N3CCCC[C@@]3(C(=O)OC)[C@@H]2C1=O returned tim10-1 inh -5.9, Mdm2 MdmX PPI 52.9*, MPTP inh 1.8, tim23-1 inh 22.1, TIM10 inh 16.1 and Mdm2-MdmX conf 17.1.
CC[C@@H](C)[C@H](NC(=O)OCc1ccccc1)c1nnc([C@@H](NC(=O)OCc2ccccc2)[C@@H](C)CC)o1 was read as tim10-1 inh 13.1, Mdm2 MdmX PPI -8.7, MPTP inh 1.1, tim23-1 inh 18.4 and TIM10 inh 1.7.
`CC(C)(C)OC(=O)NCCCCCNC(=O)c1nc[nH]c1C(=O)NCC(=O)OCc1ccccc1` gave tim10-1 inh 3.0, Mdm2 MdmX PPI 65.6*, MPTP inh -1.3, tim23-1 inh 13.5, TIM10 inh 0.8, Mdm2-MdmX conf 45.5* and Full FLuc ctr 50.2*.
NC(N)=N/N=C/c1cccc([N+](=O)[O-])c1O was read as tim10-1 inh 12.1, Mdm2 MdmX PPI 12.3, MPTP inh -0.3, tim23-1 inh 12.4 and TIM10 inh 21.9.
